Screening results from PubChem.
Hits are enriched below; roughly 6.3% of the tested compounds scored in any of these assays.
Mdm2-MdmX inh – inhibitors of human Mdm2/MdmX interaction | O15151+Q00987 | SaOS-2 split-luciferase Mdm2/MdmX complementation, luminescence | inhibition, % at 8 µM | 3% of 330,000 active | AID 485346;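 active = inhibition of at least 50% at 8 µM in the primary screen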
MPTP inh – inhibitors of mitochondrial permeability transition pore; isolated mouse mitochondria, Ca2+ swelling absorbance, 30 min; inhibition, % at 10 µM; 1.4% of 360,000 active; AID 602449;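 active = inhibition of 50% or more, scaled per plate between neutral and stimulator controls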
tim23-1 inh – inhibits growth of tim23-1 mutant yeast; S. cerevisiae tim23-1 growth, BacTiter-Glo luminescence, 24 h; inhibition, % at 20 µM; 1.3% of 330,000 active;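 active = growth inhibition of the mutant yeast at or above 50%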;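 note: temperature-sensitive mutant grown at 25 °C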
tim10-1 inh – tim10-1 yeast growth inhibition. S. cerevisiae tim10-1 ts strain growth, BacTiter-Glo, 24 h. inhibition, % at 20 µM. AID 463190. 2.2% of 330,000 active;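 active = inhibition of at least 40%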;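 note: mutant grown at 25 °C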
TIM10 inh – growth inhibitors of TIM10 yeast strain. S. cerevisiae TIM10 strain growth, BacTiter-Glo luminescence, 24 h. AID 463195. inhibition, % at 10 µM. 1.4% of 330,000 active;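 active = inhibition of 40% or more at the single tested concentration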;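 note: wild-type TIM10 isogenic control strain grown at permissive 25 °C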
Mdm2-MdmX conf – human Mdm2/MdmX binding inhibition, confirmed; shares compounds with Mdm2-MdmX inh; luminescent assay; inhibition, % at 8 µM; 55% of 10,000 active; in the data active = inhibition above about 40%
FLuc counter – counter-screen for Mdm2/MdmX inhibitors: full-length luciferase; shares compounds with Mdm2-MdmX inh; SaOS-2 full-length luciferase counterscreen, luminescence; inhibition, % at 8 µM; 77% of 6,200 active;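 active = mean inhibition at 8 µM reaching about 37%, which flags the compound as non-specific, limit read from the data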;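 note: p53-null SaOS-2 cells with luciferase driven by a doxycycline-inducible promoter; compound on cells about two nights before reading with doxycycline added after day one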
Rh123 counter – Rhodamine 123 counter-screen of mitochondrial pore hits; 78% of 5,000 active; shares compounds with MPTP inh; isolated mitochondria, membrane potential, Rhodamine 123 fluorescence; inhibition, % at 10 µM; in the data active = inhibition above about 22%
MPTP swell DR – MPTP inhibition, dose response swelling confirmation | shares compounds with MPTP inh | IC50, µM | 58% of 780 active | isolated mitochondria swelling, absorbance; in the data active = IC50 below about 20 µM
MPTP cs DR – MPTP inhibitor counter-screen activity, dose response | shares compounds with MPTP inh | isolated mitochondria counterscreen, fluorescence read-out | IC50, µM | 49% of 780 active; in the data active = IC50 below about 80 µM
Hits are given with their value; . = inactive; / = not tested or not shown.

SMILES	Mdm2-MdmX inh	MPTP inh	tim23-1 inh	tim10-1 inh	TIM10 inh	Mdm2-MdmX conf	FLuc counter	Rh123 counter	others
C[C@@H]1C(=O)O[C@H]2[C@H](O)[C@]34[C@@H]5OC(=O)[C@]3(OC3OC(=O)[C@H](O)C34[C@H](C(C)(C)C)[C@@H]5O)[C@@]12O (stereo partly specified)	/	.	/	/	/	/	/	/
COc1ccc(-n2c(/C=C/c3ccc(O)cc3)nc3ccccc3c2=O)cc1	50	.	.	.	.	.	/	/
O=c1[nH]c(=O)n(CCc2ccccc2)c(O)c1C=NCCN1CCNCC1	.	.	.	.	.	/	/	/
N#CC(=C(O)c1ccc(S(=O)(=O)N(CCCl)CCCl)cc1)c1nc2ccccc2[nH]1	/	.	/	/	/	/	/	/
O=C(c1ccc(C(F)(F)F)cc1)C1CCCN(Cc2ccncc2)C1 (stereo unspecified)	.	86	.	.	.	/	/	48
CN(C)c1ccc(/C=C/c2cc[n+](C)c3ccccc23)cc1	/	75	/	/	/	/	/	66
C[C@H]1COc2cc(N3CCN(C)CC3)ccc2S(=O)(=O)N1	/	.	/	/	/	/	/	/
CCOc1cccc(CNCCc2c(C)[nH]c3ccc(OC(F)(F)F)cc23)c1O	98	80	.	.	.	85	.	79
COc1ccc(OC(=O)N(C)C[C@@H]2OCc3cnnn3CCCC(=O)N([C@H](C)CO)C[C@H]2C)cc1	/	.	/	/	/	/	/	/
CCCCCSc1cc(OC)c(CCNC)cc1OC	53	86	.	.	.	.	/	.	MPTP swell DR=5.3;MPTP cs DR=.
Cc1ncc(CN2CCCC(C(=O)c3ccc(C(C)(C)C)cc3)C2)s1 (stereo unspecified)	.	75	.	.	.	/	/	73
CCn1c(P(C)(=O)O)nc2ccccc21	.	.	.	.	.	/	/	/
CN(C)c1ccc(/C=C/C=C/c2sc3ccccc3[n+]2C)cc1	82	57	.	.	.	62	45	65
COc1cc2c(cc1OC)[C@@H]1C(=O)c3ccc4c(c3O[C@@H]1CO2)C[C@H](C(C)C)O4	58	96	.	.	.	.	64	83
COc1cc2c(cc1OC)[C@H]1C(=O)c3ccc4c(c3O[C@H]1CO2)C[C@@H](C(C)(C)O)O4	.	.	.	.	.	/	/	/
C[C@]12C[C@H](O)[C@@H](O)C[C@@H]1CC[C@@H]1[C@@H]2CC[C@]2(C)C(=O)CC[C@@H]12	/	.	/	/	/	/	/	/
COc1ccc(-n2nnnc2C(c2ccccc2OC(F)(F)F)N2CCC3(CC2)C(=O)NCN3c2ccccc2)cc1 (stereo unspecified)	/	.	/	/	/	/	/	/
O=C(/C=C/c1ccc2c(c1)OCO2)c1c(O)n(CCc2ccccc2)c(=O)[nH]c1=O	65	.	.	.	.	.	/	/
O=C1NC(=S)NC(=O)C1=Cc1ccc2c(c1)CCN2CCCCl	.	60	.	.	.	/	/	.
COC(=O)C(C)Oc1cc(C)cc2oc(=O)c3c(c12)CCC3 (stereo unspecified)	52	.	.	.	.	.	/	/
CC[n+]1c(/C=C/N(C)c2ccccc2)sc2ccc(Cl)cc21	52	.	.	.	.	.	/	/
CCOC(=O)[C@]12Cc3cc(C)ccc3[C@H]1N(C1CCCCC1)C(=O)c1cc(OC)ccc12	/	.	/	/	/	/	/	/
CC1=CC2/C=C(\C)CCC(O)C(O)/C=C/C(=O)C23C(=O)NC(CC(C)C)C3C1C (stereo unspecified)	100	.	.	.	.	100	51	/
Nc1cc(C(=O)Nc2ccccc2F)ccc1N1CC2CC(C1)c1cccc(=O)n1C2 (stereo unspecified)	/	.	/	/	/	/	/	/
O=C(c1ccc(Cl)cc1)C1CCCN(Cc2cccc3ncccc23)C1 (stereo unspecified)	.	97	.	.	.	/	/	72
SMILES	Mdm2-MdmX inh	MPTP inh	tim23-1 inh	tim10-1 inh	TIM10 inh	Mdm2-MdmX conf	FLuc counter	Rh123 counter	others
CCCc1nc2ccc(Br)cc2c(=O)n1-c1ccc([N+](=O)[O-])c(C(F)(F)F)c1	.	94	.	.	.	/	/	79
O=c1[nH]c2ccccc2n1C1CCN(C(CCc2ccccc2)c2nnnn2-c2ccc3c(c2)OCCO3)CC1 (stereo unspecified)	/	.	/	/	/	/	/	/
CC(=O)OC(C)(C)/C=C/C(=O)C(C)(O)C1[C@H](O)C[C@@]2(C)C3CC=C4C(CC[C@@H](O)C4(C)C)[C@]3(CO)C(=O)C[C@]12C (stereo partly specified)	98	.	.	.	.	98	.	/
COc1cc(/C=C/C(=O)c2c(O)n(CCc3ccccc3)c(=O)[nH]c2=O)ccc1O	53	.	.	.	.	46	48	/
COC12C(COC(N)=O)C3=C(C(=O)C(C)=C(N)C3=O)N1CC1C2N1C (stereo unspecified)	74	.	.	.	.	.	/	/
O=c1[nH]c(=S)[nH]c(O)c1N=Nc1ccc(S(=O)(=O)N2CCc3ccccc32)cc1	58	.	.	.	.	.	/	/
N#CC1=C(N)Oc2c(c(=O)sc3ccccc23)C1c1cccnc1 (stereo unspecified)	52	.	.	.	.	60	56	/
COc1ccc(NC(=S)N2Cc3ccccc3-n3nncc3C2)c(OC)c1	/	.	/	/	/	/	/	/
COC(=O)C(Cc1ccc(N(CCCl)CCCl)cc1)N=Cc1ccccc1O (stereo unspecified)	93	.	.	.	.	83	59	/
Cc1cc(C)n(-c2ccc(NN=C(C#N)C#N)cc2)n1	62	84	.	.	.	58	57	90
FC(F)(F)c1ccc2c(c1)nnn2C1CCN(Cc2nnnn2Cc2ccccc2)CC1	.	.	.	.	.	/	/	/
COc1ccccc1N1C(=O)NC(=O)/C(=C\c2cnn(-c3ccccc3)c2)C1=O	.	.	.	.	.	/	/	/
CCn1c(NN=O)nc2ccccc21	77	.	.	.	.	72	.	/
C[C@H]1CCC/C=C/[C@@H]2C[C@H](O)C[C@H]2[C@H](O)/C=C/C(=O)O1	97	.	.	.	.	98	48	/
C[C@H]1CN([C@@H](C)CO)C(=O)CCCn2nncc2CO[C@@H]1CN(C)C(=O)Oc1ccccc1	/	.	/	/	/	/	/	/
Cc1cc(O)c2c(c1)C(=O)C13C(=C2O)C(=O)[C@H]2[C@@H](O)[C@@H]1[C@H]1[C@H](O)[C@@H]3C(=O)C3=C(O)c4c(O)cc(C)cc4C(=O)C312 (stereo partly specified)	86	87	.	.	.	61	.	.
CCOC(=O)[C@]12Cc3ccccc3[C@H]1N(CCC(=O)OC)C(=O)c1ccccc12	/	.	/	/	/	/	/	/
O=C(/C=C/c1ccccc1)c1c(O)n(CCc2ccccc2)c(=O)[nH]c1=O	69	.	.	.	.	.	/	/
